This note sets out measurements from PubChem BioAssay (NCATS).

Structures are written as SMILES. Records with an inconclusive call do not appear. More than one record can exist for a structure, and the calls need not agree. Calls of active or inactive are those of the source. Unless noted, the call rests on the fitted dose curve; in most records, active means well fitted curve in the direction sought with a large enough effect; inconclusive means small, poorly fitted or top-dose-only effect, or another doubt; inactive means no such curve, though single readings can be large; an effect the other way counts as inactive or inconclusive.

Assay [1] addresses ATP-dependent 6-phosphofructokinase (Trypanosoma brucei brucei) (UniProt O15648). The assay can be described thus: qHTS Assay to Find Inhibitors of T. brucei phosphofructokinase: hit validation (AID 492961).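 Further: luminescence reports ADP formed as PFK phosphorylates fructose-6-phosphate with ATP; series mostly up to about 51 µM; on the % scale 0 is the no-effect control and ±100 the full control effect.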 The gist of the method: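 Measures ADP output of PFK (1.25 nM) at 0.1 mM ATP, 0.5 mM F6P, pH 8.0 TEA buffer with 5 mM MgCl2. No-enzyme wells define full inhibition; uninhibited enzyme wells define zero.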
For orientation: In qHTS, concentration-response curves come from the screen itself.

Assay [2] has as its target Ubiquitin carboxyl-terminal hydrolase 1 (Homo sapiens) (UniProt O94782). The assay is described as follows: Inhibitors of USP1/UAF1: Pilot qHTS (AID 504865). Further: nearly all actives have a fitted effect of over 35% in size. Further: potency means the concentration at half of the fitted maximal effect. The gist of the method: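 USP1/UAF1 complex at 1 nM preincubated 15 min at room temperature with compound, then Ub-Rho substrate added at 150 nM final. Fluorescence (480/540 nm) read kinetically in 50 mM HEPES pH 7.8, 0.5 mM EDTA, 1 mM TCEP, 0.1 mg/ml BSA, 0.01% Tween-20.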

Assay [3] concerns the target D(1A) dopamine receptor (Homo sapiens) (UniProt P21728). The assay can be described thus: HTS Assay for Allosteric Agonists of the Human D1 Dopamine Receptor: Primary Screen for Agonists (AID 488981). Further: 0% is about no effect. In outline:
(§1)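 Calcium flux in an inducible, force-coupled HEK293 Trex D1 line (overnight at 30 C): agonist mode is the 180 s kinetic read after compound; potentiator mode is the following 180 s read after dopamine at EC20.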

Assay [4] shares this target. The assay is described as follows: HTS Assay for Allosteric Agonists of the Human D1 Dopamine Receptor: Primary Screen for Antagonists (AID 488983).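 Further: calcium flux response to an EC80 dopamine challenge measured with no-wash dye; nearly all actives have a fitted effect of over 65% in size.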 Further: potency means the concentration at half of the fitted maximal effect. The gist of the method: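 In this primary screen, compounds are applied to calcium-dye-loaded HEK293 T-REx cells with force-coupled D1 expression induced overnight at 30 C. An EC80 of dopamine follows the 180 s compound phase, and calcium is monitored for a further 180 s.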

Assay [5] can be described thus: Validation screen for small molecules that induce genotoxicity in human embryonic kidney (HEK293T) cells expressing luciferase-tagged ELG1 (AID 493106). Further: 0% is about no effect. The gist of the method:
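In this validation screen, increased ELG1-luciferase signal flags compounds causing genetic stress. HEK293T reporter cells are treated 16 hr (37 °C, 5% CO2), developed with ONE-Glo for 30 min at room temperature, and imaged on a CCD-based reader.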

Assay [6] addresses ATPase family AAA domain-containing protein 5 (Homo sapiens) (UniProt Q96QE3). The assay is described as follows: Validation screen for small molecules that inhibit ELG1-dependent DNA repair in human embryonic kidney (HEK293T) cells expressing luciferase-tagged ELG1 (AID 493107).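 Further: cells co-treated with the DNA-damaging agent 5-fluorouridine alongside compound; series mostly up to about 46 µM; on the % scale 0 is the no-effect control and ±100 the full control effect; inhibitors lower the ELG1-luciferase luminescence signal; nearly all actives have a fitted effect of over 70% in size.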 The gist of the method:
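Compounds reducing 5-fluorouridine-driven ELG1-luciferase signal in HEK293T cells were scored; exposure lasted 16 hr at 37 °C with luminescence detected via ONE-Glo.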

Assay [7] is described as follows: Nrf2 qHTS screen for inhibitors: Validation (AID 493153; active means well fitted inhibition curve with a large enough effect in the main read-out, with a control signal flat, not every such curve was filed as active; further: potency means the concentration at half of the fitted maximal effect). As to conditions: Potency: luciferase luminescence; viability change: measured here: cytotoxicity max response. In outline:
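In this counterscreened reporter format, each well gives two signals: CellTiter-Fluor fluorescence for cytotoxicity and ARE-luciferase luminescence for Nrf2 function. A549 ARE_Fluc cells in 5% FBS OPTI-MEM were exposed to compound titrations for 18-24 h.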

Assay [8] is described as follows: qHTS for Inhibitors of Cell Surface uPA Generation: Validation Assay (AID 493164).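 Further: RAW 264.7 macrophage cells exposed to compound for 18 h; 0% is about no effect.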 The gist of the method: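 Compounds are titrated over seven points (2.45 nM–38.3 uM final) onto pre-plated RAW 264.7 cells and incubated for 18 h. Retained intracellular ATP, measured with ATP-Lite, indicates blocked lethal factor entry.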
The target of assay [9] is Peptidyl-prolyl cis-trans isomerase NIMA-interacting 1 (Homo sapiens) (UniProt Q13526). The assay can be described thus: qHTS Validation Assay to Find Inhibitors of Pin1 (AID 504536; active means well fitted inhibition curve with a large enough effect in the polarisation, with a control signal flat, not every such curve was filed as active; the % refers to the polarisation;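 further: 0% = full Pin1 enzyme wells and -100% = no-enzyme wells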). In outline: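 Fluorescence polarization competition: compounds (titration) displace HiFluor-488-labeled Pin1-1b peptide from Pin1 (0.3 uM final) in pH 7.5 HEPES buffer with DTT, 10 min at room temperature; %Activity normalized to no-enzyme wells, curves fitted.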
Chain of Peptidyl-prolyl cis-trans isomerase NIMA-interacting 1 (Homo sapiens) (Q13526 whole entry, looked up): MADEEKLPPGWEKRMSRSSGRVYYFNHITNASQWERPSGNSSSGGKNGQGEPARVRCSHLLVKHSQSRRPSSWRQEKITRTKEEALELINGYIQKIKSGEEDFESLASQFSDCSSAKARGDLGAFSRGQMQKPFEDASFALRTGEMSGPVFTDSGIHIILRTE

The target in assay [10] is Phosphoglycerate kinase, glycosomal (Trypanosoma brucei brucei) (UniProt P07378). The assay can be described thus: qHTS Validation Assay to Find Inhibitors of Phosphoglycerate Kinase (AID 504547).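 Further: control wells lack PGK and mark full inhibition.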 In outline:
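Luminescence end-point (Kinase-Glo Plus, 10 min) after a 60 min room-temperature coupled reaction. GAPDH at 100nM final supplies 1,3-BPG to PGK. Buffer: 100mM TEA pH 7.6, 5mM MgCl2, 0.01% Tween-20. Wells lacking PGK served as controls.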

Assay [11] addresses phosphoglycerate mutase (Leishmania major) (UniProt Q4Q090). The assay is described as follows: qHTS Validation Assay to Find Inhibitors of Phosphoglycerate Mutase (AID 504548). Further: series mostly up to about 58 µM; on the % scale 0 is the no-effect control and ±100 the full control effect. The gist of the method: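 Luminescent end-point read-out via Kinase-GloPlus after a 10-minute development. Reaction: 1.25nM Leishmania major PGAM with substrate and compound, 45 minutes at room temperature in TEA buffer (pH 7.6) with MgCl2 and Tween-20.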

A short description of assay [12]: qHTS for Inhibitors of ATXN expression: Validation of Cytotoxic Assay (AID 588349). Further: potency means the concentration at half of the fitted maximal effect. In outline:
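Toxicity of test compounds toward HEK293 cells is scored from cellular ATP content measured by CellTiter Glo. Cells receive titrated doses and incubate 72 hr at 37 degrees C beforehand.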

The target in assay [13] is D(1A) dopamine receptor (Homo sapiens) (UniProt P21728). The assay can be described thus: HTS Assay for Allosteric Agonists of the Human D1 Dopamine Receptor: Primary Screen for Potentiators (AID 488982). Further: 0% is about no effect. In outline:
as §1

The nature of assay [14]: qHTS for Inhibitors of ATXN expression: Validation (AID 588378). Further: nearly all actives have a fitted effect of over 75% in size. Further: potency means the concentration at half of the fitted maximal effect. In outline:
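HEK293 cells carrying ATXN2-firefly luciferase reporter, treated with compound 24 h at 37 °C. Viability read first by CellTiter-Fluor (405/525 nm), then reporter expression by Bright-Glo luminescence; controls were a known ATXN2 expression inhibitor and a luciferase inhibitor.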

The target in assay [15] is Tyrosyl-DNA phosphodiesterase 1 (Homo sapiens) (UniProt Q9NUW8). The assay can be described thus: Confirmation Assay for Inhibitors of Tyrosyl-DNA Phosphodiesterase (TDP1) (AID 489007). Further: potency means the concentration at half of the fitted maximal effect; nearly all actives have a fitted effect of over 40% in size. The conditions noted are these: recombinant human TDP1 enzymatic activity, dose-response. In outline:
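Loss of AlphaScreen signal reports Tdp1 cleavage of a dual-labelled DNA substrate. Conditions: 1 nM E. coli-derived enzyme, 15 nM substrate, 15 min compound preincubation, 5 min reaction, 10 min bead incubation, all at room temperature.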

Assay [16] addresses Thyrotropin receptor (Homo sapiens) (UniProt P16473). The assay can be described thus: qHTS Assay for Antagonists of the Thyroid Stimulating Hormone Receptor (AID 488980). Further: series mostly up to about 58 µM; 0% is about no effect. The gist of the method:
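TSHR-transfected HEK293 cells (2000/well) in HEPES-buffered HBSS with 70 uM RO 20-1724 were stimulated with 4 nM TSH (EC80, final) in the presence of compound. cAMP was measured by HTRF competition after lysis and 30 min at RT.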

In assay [17] the target is Thyrotropin-releasing hormone receptor (Homo sapiens) (UniProt P34981). The assay can be described thus: qHTS for Small Molecule Agonists and Allosteric Enhancers of Human TRH Receptor: Validation Screen for Agonists (AID 493127;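 active means calcium activation more than 3 SD above the typical response in the agonist read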;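 further: intracellular calcium rise by fluo-8 fluorescence before TRH EC20 addition; 0% is about no effect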). As to conditions: TRH receptor agonist cell assay; at 2 µM; stronger effect = higher value. In outline: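 Kinetic fluorescence assay of agonist-induced calcium release: overnight-plated TRHR cells, room-temperature fluo-8 loading, baseline then compound addition with per-second reads.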

Assay [18] concerns the target Galactokinase (Homo sapiens) (UniProt P51570). The assay is described as follows: qHTS Validation Assay for Inhibitors of Human Galactokinase (GALK) (AID 493189). Further: 0% is about no effect. In outline: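 GALK (5 nM) with 35 uM ATP and 100 uM galactose in HEPES pH 8.0 with MgCl2, NaCl, DTT and BSA. Reaction ran 1 h at room temperature. Residual ATP read by Kinase-Glo Plus luminescence.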
Assay [19] in a line: Validation screen for small molecules that induce DNA re-replication in SW480 colon adenocarcinoma cells (AID 504364). Further: 0% is about no effect. The gist of the method: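 Hoechst-stained SW480 nuclei, imaged at 405 nm excitation after 48 hr compound exposure, were counted for elevated DNA content as the re-replication signal.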

Chain of ATPase family AAA domain-containing protein 5 (Homo sapiens) (Q96QE3 whole entry, looked up, the tested form may be a part): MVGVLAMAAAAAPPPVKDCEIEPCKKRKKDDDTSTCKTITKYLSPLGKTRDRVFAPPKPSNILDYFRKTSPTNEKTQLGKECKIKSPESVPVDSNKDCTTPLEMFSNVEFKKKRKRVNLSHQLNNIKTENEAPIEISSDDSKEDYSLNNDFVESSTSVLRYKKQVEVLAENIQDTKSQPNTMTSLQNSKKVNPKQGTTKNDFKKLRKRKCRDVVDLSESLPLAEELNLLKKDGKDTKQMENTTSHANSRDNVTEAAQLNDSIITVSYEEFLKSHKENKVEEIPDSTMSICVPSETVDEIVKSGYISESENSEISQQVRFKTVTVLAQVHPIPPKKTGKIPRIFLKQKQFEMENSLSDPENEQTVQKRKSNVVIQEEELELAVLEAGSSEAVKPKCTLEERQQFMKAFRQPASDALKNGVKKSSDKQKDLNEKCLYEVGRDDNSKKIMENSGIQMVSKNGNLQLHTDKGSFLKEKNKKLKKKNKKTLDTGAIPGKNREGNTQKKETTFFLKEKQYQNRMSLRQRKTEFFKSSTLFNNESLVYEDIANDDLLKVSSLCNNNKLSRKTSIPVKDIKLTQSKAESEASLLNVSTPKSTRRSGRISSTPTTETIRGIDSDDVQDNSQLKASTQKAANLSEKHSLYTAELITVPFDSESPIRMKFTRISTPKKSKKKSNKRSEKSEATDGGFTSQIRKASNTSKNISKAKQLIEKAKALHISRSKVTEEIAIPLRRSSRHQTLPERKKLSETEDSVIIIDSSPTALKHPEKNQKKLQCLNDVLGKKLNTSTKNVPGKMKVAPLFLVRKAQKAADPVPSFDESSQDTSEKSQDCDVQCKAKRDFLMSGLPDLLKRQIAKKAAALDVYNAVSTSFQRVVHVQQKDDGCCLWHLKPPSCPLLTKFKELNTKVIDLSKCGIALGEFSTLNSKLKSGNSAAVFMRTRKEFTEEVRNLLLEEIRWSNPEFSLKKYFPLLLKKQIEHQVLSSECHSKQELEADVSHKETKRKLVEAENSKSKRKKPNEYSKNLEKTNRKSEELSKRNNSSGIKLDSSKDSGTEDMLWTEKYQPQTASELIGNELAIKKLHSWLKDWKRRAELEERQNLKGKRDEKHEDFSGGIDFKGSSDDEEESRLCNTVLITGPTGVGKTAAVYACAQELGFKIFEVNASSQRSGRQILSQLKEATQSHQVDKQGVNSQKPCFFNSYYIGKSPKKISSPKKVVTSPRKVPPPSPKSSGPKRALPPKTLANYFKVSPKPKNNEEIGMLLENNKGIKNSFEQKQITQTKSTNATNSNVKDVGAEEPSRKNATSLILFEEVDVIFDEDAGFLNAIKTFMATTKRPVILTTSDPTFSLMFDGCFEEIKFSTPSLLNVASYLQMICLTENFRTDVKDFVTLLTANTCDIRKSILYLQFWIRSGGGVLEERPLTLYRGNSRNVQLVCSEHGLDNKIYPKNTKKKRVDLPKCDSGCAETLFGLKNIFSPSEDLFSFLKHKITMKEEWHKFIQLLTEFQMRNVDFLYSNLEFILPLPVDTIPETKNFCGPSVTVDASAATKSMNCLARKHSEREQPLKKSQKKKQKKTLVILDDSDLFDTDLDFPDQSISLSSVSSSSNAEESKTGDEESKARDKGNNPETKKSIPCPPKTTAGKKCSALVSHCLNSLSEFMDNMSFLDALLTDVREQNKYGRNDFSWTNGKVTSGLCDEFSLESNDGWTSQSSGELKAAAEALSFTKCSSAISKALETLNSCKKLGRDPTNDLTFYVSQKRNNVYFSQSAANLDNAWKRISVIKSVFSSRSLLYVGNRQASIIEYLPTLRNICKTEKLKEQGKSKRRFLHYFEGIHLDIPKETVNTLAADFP
Chain of phosphoglycerate mutase (Leishmania major) (Q4Q090 1-553): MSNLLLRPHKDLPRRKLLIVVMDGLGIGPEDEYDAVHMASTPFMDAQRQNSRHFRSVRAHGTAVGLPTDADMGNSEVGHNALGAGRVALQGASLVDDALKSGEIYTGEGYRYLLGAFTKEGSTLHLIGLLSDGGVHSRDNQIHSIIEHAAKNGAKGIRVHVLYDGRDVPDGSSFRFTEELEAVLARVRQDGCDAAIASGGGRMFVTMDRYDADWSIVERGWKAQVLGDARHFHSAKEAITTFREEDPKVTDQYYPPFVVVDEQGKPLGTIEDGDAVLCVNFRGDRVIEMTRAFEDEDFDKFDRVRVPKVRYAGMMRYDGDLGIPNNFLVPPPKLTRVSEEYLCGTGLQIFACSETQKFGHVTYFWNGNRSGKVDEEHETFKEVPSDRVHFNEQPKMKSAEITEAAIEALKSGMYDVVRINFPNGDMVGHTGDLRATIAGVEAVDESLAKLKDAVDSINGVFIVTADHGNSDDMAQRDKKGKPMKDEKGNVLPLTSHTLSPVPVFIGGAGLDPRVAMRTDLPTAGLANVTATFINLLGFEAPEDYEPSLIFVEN
Chain of Ubiquitin carboxyl-terminal hydrolase 1 (Homo sapiens) (O94782 whole entry, looked up): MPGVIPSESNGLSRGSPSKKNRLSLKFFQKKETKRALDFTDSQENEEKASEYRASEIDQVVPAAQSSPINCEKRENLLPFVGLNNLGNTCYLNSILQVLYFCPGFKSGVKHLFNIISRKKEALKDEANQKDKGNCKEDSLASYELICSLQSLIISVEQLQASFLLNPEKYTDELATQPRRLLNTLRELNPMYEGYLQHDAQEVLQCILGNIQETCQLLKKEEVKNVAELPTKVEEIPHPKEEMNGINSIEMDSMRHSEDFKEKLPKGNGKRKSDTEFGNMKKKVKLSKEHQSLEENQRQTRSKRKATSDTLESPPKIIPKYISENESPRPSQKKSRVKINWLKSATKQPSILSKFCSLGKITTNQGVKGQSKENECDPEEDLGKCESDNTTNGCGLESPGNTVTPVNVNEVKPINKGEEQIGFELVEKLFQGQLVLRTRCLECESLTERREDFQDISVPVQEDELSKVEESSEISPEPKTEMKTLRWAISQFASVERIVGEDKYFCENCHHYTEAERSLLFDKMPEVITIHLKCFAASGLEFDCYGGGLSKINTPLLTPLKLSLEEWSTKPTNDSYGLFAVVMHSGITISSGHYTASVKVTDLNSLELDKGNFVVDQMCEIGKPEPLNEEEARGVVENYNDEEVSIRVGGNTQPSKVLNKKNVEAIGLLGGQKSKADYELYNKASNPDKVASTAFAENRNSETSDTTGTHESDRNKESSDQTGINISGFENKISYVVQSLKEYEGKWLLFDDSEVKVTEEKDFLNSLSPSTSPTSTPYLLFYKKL
Chain of Phosphoglycerate kinase, glycosomal (Trypanosoma brucei brucei) (P07378 whole entry, looked up): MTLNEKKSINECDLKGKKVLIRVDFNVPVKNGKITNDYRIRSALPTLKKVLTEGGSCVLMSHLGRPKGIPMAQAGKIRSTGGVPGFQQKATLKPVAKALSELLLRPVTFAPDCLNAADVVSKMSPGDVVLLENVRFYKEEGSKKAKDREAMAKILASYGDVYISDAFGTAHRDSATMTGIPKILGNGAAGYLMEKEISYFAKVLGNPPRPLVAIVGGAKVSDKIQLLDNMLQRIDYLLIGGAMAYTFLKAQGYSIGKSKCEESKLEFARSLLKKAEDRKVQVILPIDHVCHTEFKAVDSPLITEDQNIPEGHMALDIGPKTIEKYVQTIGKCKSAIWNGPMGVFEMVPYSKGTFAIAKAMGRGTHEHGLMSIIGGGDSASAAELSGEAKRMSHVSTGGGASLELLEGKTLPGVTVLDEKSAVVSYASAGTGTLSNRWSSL
Chain of D(1A) dopamine receptor (Homo sapiens) (P21728 whole entry, looked up): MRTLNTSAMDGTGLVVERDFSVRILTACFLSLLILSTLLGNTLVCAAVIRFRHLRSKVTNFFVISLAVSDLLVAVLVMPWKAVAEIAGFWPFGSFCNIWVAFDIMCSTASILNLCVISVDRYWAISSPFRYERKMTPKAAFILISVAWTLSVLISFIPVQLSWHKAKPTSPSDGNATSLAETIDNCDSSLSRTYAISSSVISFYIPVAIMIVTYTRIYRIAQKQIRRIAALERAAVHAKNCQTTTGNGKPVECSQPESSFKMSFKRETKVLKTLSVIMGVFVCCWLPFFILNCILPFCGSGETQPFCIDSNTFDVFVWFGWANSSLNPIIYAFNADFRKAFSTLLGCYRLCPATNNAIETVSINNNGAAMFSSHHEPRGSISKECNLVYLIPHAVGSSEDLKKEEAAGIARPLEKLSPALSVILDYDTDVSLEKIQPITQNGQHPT
Chain of ATP-dependent 6-phosphofructokinase (Trypanosoma brucei brucei) (O15648 whole entry, looked up): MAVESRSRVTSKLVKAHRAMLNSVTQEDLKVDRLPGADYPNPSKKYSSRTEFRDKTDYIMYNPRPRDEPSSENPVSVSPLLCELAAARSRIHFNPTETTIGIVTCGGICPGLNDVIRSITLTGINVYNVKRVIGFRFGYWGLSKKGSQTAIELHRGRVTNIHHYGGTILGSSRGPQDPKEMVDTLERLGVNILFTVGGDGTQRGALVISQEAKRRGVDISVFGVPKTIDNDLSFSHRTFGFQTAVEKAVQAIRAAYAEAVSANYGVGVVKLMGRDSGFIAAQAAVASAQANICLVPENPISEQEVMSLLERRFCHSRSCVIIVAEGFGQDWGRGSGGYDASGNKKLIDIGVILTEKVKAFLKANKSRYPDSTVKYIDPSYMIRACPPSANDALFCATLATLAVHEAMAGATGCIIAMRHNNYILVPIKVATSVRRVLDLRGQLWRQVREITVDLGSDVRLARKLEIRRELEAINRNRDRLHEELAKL

With `CC[C@@]1(c2ccccc2)NC(=O)N(C)C1=O`, the Potency result in [1] and in [2] was “inactive” in each case.
As to `CCN(CC)CCNC(C(=O)OCCC(C)C)c1ccccc1` (centres undefined), the Potency result in [1] and in [2] was “inactive” each time.
On to `Nc1ccc(S(=O)(=O)Nc2ccc(Cl)nn2)cc1`, for which the Potency entry in assay [1] was “inactive”.
Same read-out and setting: as for `O=C1c2c(O)cccc2Cc2cccc(O)c21`, the entry is “inactive”.
Take `CCCCCCCCCCCCCCCCCCOCC(O)CO` (centres undefined): the Potency result in [1] and in [2] was “inactive” in each case.
Regarding `COc1ccc2c(c1)C(=O)N(CCc1ccc(S(=O)(=O)NC(=O)NC3CCCCC3)cc1)C(=O)C2(C)C`, the Potency result in [1] and in assay [2] was “inactive” throughout.
`CCN(CC)C(C)CN1c2ccccc2Sc2ccccc21` (centres undefined): the Potency entry in assay [3], in assay [4], in assay [5], in assay [7] and in [12] was “inactive” throughout. Besides, the result in assay [6], in assay [8], in assay [9], in assay [10] and in assay [11] was inactive. Besides, the viability change in assay [7] was -0.429%. The Potency in assay [2] was 44.7 µM (active) and inactive.
For `Cc1cc(C(C#N)c2ccc(Cl)cc2)c(Cl)cc1NC(=O)c1cc(I)cc(I)c1O` (centres undefined), in [1], the Potency entry was “inactive”.
Regarding `C[C@]12C[C@H](O)[C@H]3[C@@H](CCC4=CC(=O)CC[C@@]43C)[C@@H]1CC[C@@H]2C(=O)CO`, the Potency result in [3], in [4], in assay [1], in assay [5], in assay [2] and in [12] was “inactive” throughout. In [14], the Potency entry is “inactive”. The result in assay [13], in assay [6], in assay [8], in assay [9], in [10] and in assay [11] was inactive. The Potency in assay [7] is 6.51 µM (active). Also, in assay [7], the viability change was -3.09%.
Turning to `O=c1cc[nH]c(=S)[nH]1`, the Potency result in [1] and in assay [2] was “inactive” in each case.
`O=Cc1ccccc1C=O`: the Potency was 14.1 µM (active) in [15] and 50.1 µM (active) in [2]. Moreover, the Potency result in assay [1] was “inactive”.
For the compound `CN1CCN(C2Cc3ccccc3Sc3ccc(Cl)cc32)CC1` (centres undefined), the call in [16], in assay [8], in assay [18], in assay [19], in [9] and in assay [10] was inactive. For the same compound, the outcome in assay [11] was inactive. The Potency in assay [4] is 199 nM (active); in assay [12], 17.8 µM (active); in assay [14], 12.6 µM (active). Also, the Potency result in [1], in [5] and in assay [7] was “inactive” throughout. Also, in assay [17], the activation was 0.75% (inactive). For the same compound, in assay [7], the viability change is -10.9%.
For `CC(=O)c1ccc2c(c1)N(CCCN(C)C)c1ccccc1S2`, the Potency entry in assay [1] and in [2] was “inactive” in each case.
For `CN(C)CCCN1c2ccccc2Sc2ccc(Cl)cc21`, the call in [16], in assay [8], in assay [18], in [9], in assay [10] and in [11] was inactive. Besides, the Potency entry in [5], in assay [7] and in assay [2] was “inactive” in each case. Further, in [17], the activation is 11.5% (inactive). For the same compound, the viability change in assay [7] came to 4.06%.
As for `Cc1ccc2nc(N)[nH]c(=O)c2c1Sc1ccncc1`, the Potency entry in assay [1] and in assay [2] was “inactive” each time.
For `O=C(CCCN1CCN(c2ccccn2)CC1)c1ccc(F)cc1`, in assay [1], the Potency entry is “inactive”.
With `CCCCOc1cc(C(=O)OCCN(CC)CC)ccc1N`, the Potency result in assay [1] and in [2] was “inactive” in each case.
Take `Nc1ncnc2c1ncn2[C@@H]1O[C@H](CO)[C@@H](O)[C@H]1O`: the Potency entry in assay [3], in assay [4], in assay [1], in [5], in assay [7] and in [2] was “inactive” each time. The Potency result in assay [12] and in assay [14] was “inactive” throughout. Besides, the call in assay [6], in assay [8], in [9], in assay [10] and in assay [11] was inactive. The viability change in [7] is 4.32%.
As for `CCN(CC)CCNC(=O)c1c(C)[nH]c(/C=C2\C(=O)Nc3ccc(F)cc32)c1C`, the Potency result in [1] was “inactive”.
As for `COCCOC(=O)C1=C(C)NC(C)=C(C(=O)OC/C=C/c2ccccc2)C1c1cccc([N+](=O)[O-])c1` (centres undefined), the Potency entry in assay [3], in assay [4], in [1] and in [5] was “inactive” each time. Moreover, the call in [8], in assay [9], in assay [10] and in [11] was inactive.
